Screening data as filed in PubChem.
This is a sample that favours compounds with a hit; in the whole collection about 18% have one here.
IL1B secr inh: inhibitors of inflammasome signaling (IL-1 beta secretion). THP-1 LPS/ATP IL-1B secretion, AlphaLISA, 16 h; stronger effect = lower value. activity change, % at 57.5 µM. 360,000 tested, 4.7% active; in the data active means activity change below about -50%; inconclusive means mostly about -30% to -49%
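THP-1 cells pretreated 1 hr with compounds (up to 57.5 uM final), then stimulated with LPS (250 ng/mL final) plus ATP (1.25 mM final); secreted IL-1B measured by AlphaLISA after 16 hr, decreased signal indicating inhibition.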
RORgamma inh: inhibitors of mouse ROR gamma transcriptional activity | 310,000 tested, 5.4% active | P51450 | Potency, µM (doses to about 53.6 µM), inactives show top-dose activity change, negative = inhibition, actives largely listed as inhibitors | Drosophila S2 Gal4-RORgamma UAS-luciferase reporter, 20 h; further: potency means the concentration at half of the fitted maximal effect; nearly all actives have a fitted effect of over 60% in size
Target sequence (P51450 whole entry, looked up, the tested form may be a part): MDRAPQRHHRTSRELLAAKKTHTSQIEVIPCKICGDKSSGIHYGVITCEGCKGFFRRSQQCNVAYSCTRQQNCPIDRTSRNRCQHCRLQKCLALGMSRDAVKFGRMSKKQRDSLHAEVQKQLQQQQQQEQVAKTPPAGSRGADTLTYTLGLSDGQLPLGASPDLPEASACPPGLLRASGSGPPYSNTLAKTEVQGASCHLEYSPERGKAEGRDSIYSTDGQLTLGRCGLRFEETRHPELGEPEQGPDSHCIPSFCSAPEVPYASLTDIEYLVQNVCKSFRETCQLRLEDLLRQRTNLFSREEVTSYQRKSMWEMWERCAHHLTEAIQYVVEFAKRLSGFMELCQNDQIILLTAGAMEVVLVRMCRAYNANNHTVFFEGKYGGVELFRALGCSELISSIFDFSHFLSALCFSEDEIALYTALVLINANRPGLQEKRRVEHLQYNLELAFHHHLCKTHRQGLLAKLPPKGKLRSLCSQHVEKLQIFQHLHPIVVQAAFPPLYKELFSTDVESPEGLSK
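Schneider cells (Drosophila), stable Gal4 DBD–ROR gamma + UAS-luc; 1 hr cmpd preincubation; Cu2+ induction 700 uM final; 20 hr ambient; luminescence.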
DT40 TDP1 CPT: growth inhibition of DT40 Tdp1-/-;hTDP1 cells with camptothecin (screen for TDP1 inhibitors); chicken DT40 Tdp1-/-;hTDP1 cells + 20 nM CPT, ATP luminescence, 48 h; Potency, µM (series often up to 46.2 µM), for the others: at the top dose activity change, negative = growth inhibition, actives largely listed as inhibitors; 420,000 tested, 12% active; AID 686979; further: potency means the concentration at half of the fitted maximal effect; nearly all actives have a fitted effect of over 55% in size
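Chicken DT40 Tdp1-/- cells stably complemented with human TDP1 were seeded at 400 cells/well in medium containing 20 nM camptothecin, exposed to pin-transferred compounds, and grown at 37 °C for at least 48 hr. Viability was read as ATP luminescence.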
DT40 TDP1 no CPT: qHTS for Inhibitors of human tyrosyl-DNA phosphodiesterase 1 (TDP1): qHTS in cells in absence of CPT. DT40 Tdp1-/- hTDP1 cells, no CPT, ATP luminescence, 48 h. Potency, µM (highest dose often 46.2 µM), for the others: top-dose activity change, negative = growth inhibition, usual class: inhibitors. 420,000 tested, 15% active; further: potency means the concentration at half of the fitted maximal effect; nearly all actives have a fitted effect of over 55% in size
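Chicken DT40 Tdp1-/- cells stably complemented with human TDP1 were seeded at 400 cells/well with DMSO in place of 20 nM camptothecin. After compound pinning, cells grew at least 48 hr at 37 °C; viability read by CellTiter-Glo luminescence.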
Gal4-VP16 FLuc: inhibits Gal4-VP16 luciferase reporter, ROR gamma counter-screen; 310,000 tested, 3.5% active; Drosophila S2 Gal4-VP16 UAS-luciferase, luminescence, 20 h; Potency, µM (titrated, usually from 53.6 µM), for inactives: top-dose activity, negative = inhibition, actives largely listed as inhibitors;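 further: Gal4-VP16 expression switched on by copper sulfate through the metallothionein promoter; potency means the concentration at half of the fitted maximal effect; nearly all actives have a fitted effect of over 50% in size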
LDHA inh: LDHA (human) enzyme inhibition | P00338 | purified LDHA, NADH/diaphorase-resazurin fluorescence; stronger effect = lower value | activity change, % (values are at about 110 or 230 µM) | 480,000 tested, 0.15% active; in the data active means activity change below about -30%; inconclusive means mostly about -25% to -30%;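 further: plate controls were DMSO wells for no effect and wells without enzyme for full effect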
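Remaining NADH was detected by diaphorase (0.133 mg/mL) converting 37 µM resazurin to fluorescent resorufin, read at 0 and 20 minutes. The preceding 5-minute room-temperature reaction used 2 nM LDHA, 0.2 mM sodium pyruvate and 0.06 mM NADH at pH 7.4.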
Active calls of the source: *; i = inactive; u = inconclusive; x = no result shown; ! = a repeat was not active; [ ] = another dose, or the depositor's remark. Unless noted, the call rests on the fitted dose curve; in most records, active means well fitted curve in the direction sought with a large enough effect; inconclusive means small, poorly fitted or top-dose-only effect, or another doubt; inactive means no such curve, though single readings can be large; an effect the other way counts as inactive or inconclusive. Unless noted, on the % scale 0 is the no-effect control and ±100 the full control effect.

SMILES | IL1B secr inh | RORgamma inh | DT40 TDP1 CPT | DT40 TDP1 no CPT | Gal4-VP16 FLuc | LDHA inh
COc1cc(S(=O)(=O)N2CCOCC2)ccc1NC(=O)c1cc2c(s1)CCC2 | u | 16% | 16µM* | 26µM* | -6% | -5
COC(=O)c1ccc(NC(=O)Nc2ccc(F)cc2)cc1 | u | u | 18µM* | 13µM* | 3% | -2
Cc1ccccc1OC1CCN(C(=O)C2CCC(=O)N(C3CCCC3)C2)CC1 (stereo not given) | 36 | 38% | u | 15µM* | 1% | -10
CCN(CC)c1ccc(C(=O)OCC(=O)Nc2cccc(S(=O)(=O)NC3=NCCCCC3)c2)cc1 | -7 | 43% | u | 18µM* | 21% | -4
COc1ccc(C2=NN(C(=S)Nc3ccccc3)C(c3ccccc3)C2)cc1 (stereo not given) | -11 | -42% | u | 18µM* | -10% | -1
Clc1ccc(OCc2nnc3n2N=C(c2ccc4c(c2)OCCO4)CS3)c(Cl)c1 | 4 | 4%[0.365 µM] | 9.2µM* | 12µM* | x | 0
COc1ccc(OC)c(NC(=O)Cn2c(=O)oc3cc(S(=O)(=O)NCc4ccccc4)ccc32)c1 | x | x | u | 15µM* | x | 3
Nc1ccc(C(=O)N/N=C/c2cn(Cc3ccccc3)c3ccccc23)cc1 | i | 11µM* | -10% | -19% | u | 1
COc1ccc([N+](=O)[O-])cc1N(CC(=O)N(C)C)S(C)(=O)=O | 3 | -2% | 3% | 0% | -18% | -9
CCCCOc1ccc(NC(=O)CC)c2cccnc12 | x | x | x | x | x | 35
CCOc1ccc(NC(=O)CSC2=Nc3ccccc3C3=NC(CCC(=O)NCc4ccccc4)C(=O)N23)cc1 (stereo not given) | x | x | u | 16µM* | x | -4
COc1ccc(-c2nc3ccccc3o2)cc1NC(=O)COc1ccc(C(C)(C)C)cc1 | x | x | u | 16µM* | x | -1
Cn1cc(C(=O)N2CCN(S(=O)(=O)c3cccc(F)c3)CC2)c2ccccc21 | x | x | x | x | x | -8
CCc1cccc(CC)c1NC(=O)C(Sc1ccccc1)c1ccccc1 (stereo not given) | x | x | x | x | x | 0
Cn1c(=O)[nH]c(=O)c2c1nc(N1CCCCCC1)n2Cc1ccccc1F | x | x | x | x | x | 1
CCN(C(=S)Nc1ccc(OC(F)F)cc1)C1CCCCC1 | u | u | -1% | -23% | -9% | -4
COc1ccc(-c2csc(NC(=S)NC(=O)c3ccc(S(=O)(=O)N(C)C)cc3)n2)cc1OC | 29 | 2.8µM* | u | u | u | -3
COc1ccc(NC(=O)C2Cc3c(-c4ccc5c(c4)OCO5)ccnc3O2)cc1 (stereo not given) | 11 | x | 5.2µM* | 8.2µM* | x | -7
Cc1cc(C)c(S(=O)(=O)N2CCCCC2)c(C)c1N(C)S(=O)(=O)c1ccccc1 | u | 18% | 12µM* | u | 3% | 0
Cc1ccc(C)c(N2CCN(c3nc4ccccc4c4nc(-c5cccnc5)nn34)CC2)c1 | x | x | -16% | -27% | x | -1
CN(C)C(CNc1ncnc2sc3c(c12)CCCC3)c1ccco1 (stereo not given) | -11 | -15% | u | 23µM* | -1% | -2
Cc1cccc(CNC(=O)c2cnc3sc(N4CCCCCC4)nn3c2=O)c1 | x | x | -16% | -9% | x | -7
O=c1c2ccccc2nnn1CSc1nc2ccccc2c(=O)n1CCCO | -13 | 10µM* | -25% | -16% | -12% | -3
O=C(Nc1ccc(F)cc1)c1cc(-c2ccccn2)nc2ccccc12 | x | x | x | x | x | 1
CC(C)C(C(=O)NCc1ccccc1)N1CCN(c2ccccc2F)CC1 (stereo not given) | -8 | x | u | u | x | -11
SMILES | IL1B secr inh | RORgamma inh | DT40 TDP1 CPT | DT40 TDP1 no CPT | Gal4-VP16 FLuc | LDHA inh
CC(C)c1ccc(CC(=O)N2CCC2(C)C(=O)NCc2cccc3ccccc23)cc1 (stereo not given) | -19 | x | u | u | x | 0
O=C(COc1ccc(Cl)cc1Br)Nc1ccccc1N1CCCC1 | -3 | x | 21µM* | u | x | 2
Cc1c(CCC(=O)NC2CCCCCC2)c(=O)oc2cc(O)ccc12 | x | x | x | x | x | 1
COCCNC(=S)N/N=C(\C)c1ccc(-n2ccnc2)cc1 | 74 | 6.3µM* | 4.5µM* | 3.5µM* | 7.1µM* | 7
CC(C)=C(C#N)c1nc2ccccc2[nH]1 | x | x | x | x | x | -5
CC(C)(C)n1ncc2c1NC(=O)CC21C(=O)Nc2c(Cl)cccc21 (stereo not given) | x | x | x | x | x | 0
COc1ccc(C2(C)CC(=O)NC2=O)cc1 (stereo not given) | 6 | -7% | -11% | 23% | -1% | -5
O=C(CN1C2=NCCN2c2ccccc21)c1ccc(Cl)cc1 | x | x | x | x | x | -9
CS(=O)(=O)Nc1cccc(C2=NN(C(=O)c3ccccc3)C(c3cccs3)C2)c1 (stereo not given) | -29 | -3% | 21µM* | u | 0% | 1
C=CCn1cc(C(=O)NCCOC)c(=O)c2cc(S(=O)(=O)N3CCCCCC3)ccc21 | -17 | -1% | u | u | 1% | 1
CCOc1ccc(-c2nc(COc3cccc4c3CCCC4O)cs2)cc1 (stereo not given) | x | x | x | x | x | 9
O=C(Nc1nc2ccc(OC(F)F)cc2s1)c1ccccc1Cl | x | x | x | x | x | -5
CC(=O)N/C(=C/C(C)C)c1ccccc1 | 9 | x | 5% | 2% | x | -1
O=C1C[C@H]2C=CCc3cccc(c32)CN1Cc1cccc(F)c1 | x | x | 16µM* | 10µM* | x | x
C=CCSc1nsc(NC(=O)Nc2ccc(F)cc2)n1 | -88* | u | 18µM* | 3.3µM* | 3.5µM* | -2
COc1ccc(C(=O)NNC(=S)NC(=O)c2ccc(Br)o2)cc1OC | 51 | -12% | u | u | -22% | -4
CC(Nc1nc(Nc2ccc(F)cc2)nc(SCC(N)=O)n1)c1ccccc1 (stereo not given) | -60* | 25% | 13% | -27% | 1% | -11
COc1ccc(NC(=O)C2CCCC2)cn1 | 4 | -6% | 13% | -2% | -7% | 7
OC(CN1CCN(c2ccccc2)CC1)Cn1c2ccccc2c2ccccc21 (stereo not given) | -6 | -6% | 18µM* | 13µM* | -11% | -5
Cc1cc2oc(C(=O)Nc3ccc(F)cc3)cc(=O)c2cc1C | x | x | x | x | x | 7
Cc1cccc(OCCCC(=O)Nc2ccc(Br)cc2)c1 | -21 | 55% | -21% | -28% | 4% | -3
Cc1noc2nc(-c3ccc(F)cc3)cc(C(=O)NCc3ccc(N4CCOCC4)nc3)c12 | x | x | x | x | x | -5
C/C(=N/NC(=O)C1CC1)c1ccc(C)cc1 | x | x | x | x | x | 3
CN(C)CCC(=O)N1c2ccccc2Sc2ccc(Cl)cc21 | -59* | -6% | -7% | -28% | -8% | -4
S=C(NCCc1ccccn1)Nc1ccc(Cl)c(Cl)c1 | -19 | 5.6µM* | u | u | 7.1µM* | -9
CCOC(=O)C(Cc1ccccc1)NC(=O)CCc1c(C)nc2nc(C)nn2c1C (stereo not given) | u | -6% | u | 23µM*! | 0% | -5
